Rab9 prom act – qHTS Assay for Rab9 Promoter Activators | Potency, µM (series often up to 9.22 µM), without a hit: at the top dose activation, negative = inhibition, actives largely listed as activators | hit rate 2.8% among 320,000 | Huh7 Rab9 promoter-luciferase reporter, luminescence, 24 h | AID 485297, 2010; note: % of control where 0% means no effect; nearly all actives have a fitted effect of over 60% in size
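Promoter activation is measured as luciferase luminescence in Huh7 cells stably transfected with a Rab9 promoter–luciferase construct, following 24 h compound exposure at 37 °C and 10 min reagent incubation at ambient temperature.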
SMN2 splice up – qHTS Assay for Enhancers of SMN2 Splice Variant Expression; AID 1458, 2008; Potency, µM (highest dose often 46.1 µM), without a hit: top-dose activity change, positive = activation, most hits filed as activators; HEK293 SMN2-luciferase splicing reporter, luminescence, 30-36 h; hit rate 2.8% among 210,000; note: % of control where 0% means no effect; nearly all actives have a fitted effect of over 55% in size
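HEK293 cells carry an SMN2 […]–luciferase reporter in which exon 7 inclusion puts luciferase in frame. Cells were plated 10-12 h before compound addition, then incubated 30-36 h at 37C. ONE-Glo luminescence was read; sodium butyrate at 4.5 mM final served as control.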
FLuc modulator – qHTS profiling assay for firefly luciferase inhibitor/activator using purifed enzyme and Km concentrations of substrates (counterscreen for miR-21 project); AID 588342, 2011; hit rate 6.9% among 360,000; Potency, µM (series often up to 57.5 µM), for inactives: at the top dose activity change, negative = inhibition, actives largely listed as inhibitors; Luciferin 4-monooxygenase (Photinus pyralis), P08659; purified FLuc, Km substrates, luminescence inhibition;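 note: plate controls were vehicle for no effect and reference inhibitor for full effect; nearly all actives have a fitted effect of over 55% in size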
Target sequence (P08659 whole entry, looked up): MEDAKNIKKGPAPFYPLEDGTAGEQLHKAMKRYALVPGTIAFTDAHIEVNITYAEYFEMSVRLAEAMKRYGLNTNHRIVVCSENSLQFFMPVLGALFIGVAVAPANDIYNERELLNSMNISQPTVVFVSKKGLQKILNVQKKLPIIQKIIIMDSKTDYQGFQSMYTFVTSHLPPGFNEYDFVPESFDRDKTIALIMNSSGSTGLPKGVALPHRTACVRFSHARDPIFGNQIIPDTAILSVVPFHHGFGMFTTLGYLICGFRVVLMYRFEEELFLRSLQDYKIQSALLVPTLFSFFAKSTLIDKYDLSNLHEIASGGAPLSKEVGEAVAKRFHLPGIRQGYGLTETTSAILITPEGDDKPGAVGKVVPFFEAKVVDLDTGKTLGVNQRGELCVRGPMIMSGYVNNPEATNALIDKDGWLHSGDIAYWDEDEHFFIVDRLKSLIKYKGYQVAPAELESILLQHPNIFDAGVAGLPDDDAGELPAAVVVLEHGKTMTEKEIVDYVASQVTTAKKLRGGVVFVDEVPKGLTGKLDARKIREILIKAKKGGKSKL
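Purified P. pyralis luciferase, 10 nM final, with Km-level 10 uM D-luciferin and 10 uM ATP in 50 mM Tris acetate pH 7.5, 10 mM Mg acetate, 0.01% Tween-20, 0.05% BSA; 6-point qHTS titration about 60 µM downward; luminescence read.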
NPC1 promoter act – qHTS Assay for NPC1 Promoter Activators. Huh7 NPC1 promoter luciferase reporter, 24 h. Potency, µM (titrated, usually from 9.22 µM), for the others: at the top dose activation, actives largely listed as activators. hit rate 2.4% among 320,000; note: % of control where 0% means no effect; nearly all actives have a fitted effect of over 60% in size
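Stable NPC1-promoter luciferase Huh7 line; cpd (DMSO) 24 h, 37 °C, 5% CO2; Amplite luciferase reagent 10 min RT; luminescence readout. qHTS format.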
KinaseGlo FLuc – Counterscreen for Luciferase (Kinase-Glo TM) Inhibition | hit rate 0.28% among 200,000 | AID 1379, 2008 | Kinase-Glo luciferase, ATP luminescence, 8 min | Potency, µM (top dose mostly 38.3 µM), inactives show at the highest dose activity change, negative = inhibition, hits mostly inhibitors; note: % is set by controls: 0 for no effect and ±100 for the full control effect; nearly all actives have a fitted effect of over 60% in size
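Luminescence was the read-out, taken after 8-minute incubation at ambient temperature. Luciferase turned over luciferin with 10 uM ATP in imidazole pH 7.2 buffer containing KCl, MgCl2, Tween 20 and BSA.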
* marks the source's active call; other numbers are inactive results; [ ] = another dose, or the depositor's remark. Most compounds without a hit are left out; they make up all but 7.3% or so of the library. Calls come from the whole dose curve; as a rule, active = well fitted curve in the direction sought with a large enough effect; inconclusive = small, poorly fitted or top-dose-only effect, or another doubt; inactive = no such curve, though single readings can be large; an effect the other way counts as inactive or inconclusive. Potency is the fitted concentration of half-maximal effect.

`O=C(c1ccc2oc(CCCc3ccccc3)nc2c1)N1CCCCC1CO` (stereo not given) gave Rab9 prom act 6.31µM*, FLuc modulator 23.9µM* and NPC1 promoter act 4.47µM*.
For O=C(Nc1cccc(C(F)(F)F)c1)N1CC2CCCN2c2ccccc21 (stereo not given) the results were FLuc modulator -6.6%.
`N#Cc1c(-c2ccccc2Cl)noc1/C=C/Nc1ccc(C(=O)O)cc1` gave Rab9 prom act 6.4%, FLuc modulator 23.9µM*, NPC1 promoter act 5.1% and KinaseGlo FLuc -18.9%.
Screening Nc1c(C(=O)Nc2cccc(C(=O)O)c2)sc2nc3c(cc12)CCCC3 returned Rab9 prom act 1.26µM*, FLuc modulator 0.0675µM* and NPC1 promoter act inconclusive.
For COc1ccc(NC(=O)CCC2COc3ccccc3O2)c(OC)c1 (stereo not given) the results were Rab9 prom act 2.7%, SMN2 splice up -12.7%, FLuc modulator 2.2%, NPC1 promoter act -1.8% and KinaseGlo FLuc -1.8%.
Screening COc1ccc(-c2cc(C(=O)N3CCOCC3)no2)cc1 returned Rab9 prom act 0.447µM*, FLuc modulator 1.51µM* and NPC1 promoter act 0.355µM*.
For C=CCCC(=O)Nc1nc(C)c(-c2csc(Nc3cc(Cl)ccc3OC)n2)s1 the results were Rab9 prom act 1.3%, SMN2 splice up -18.3%, FLuc modulator -11.9%, NPC1 promoter act -10.6% and KinaseGlo FLuc -3.8%.
`O=C(Oc1ccc(-c2cnc3ccccc3n2)cc1)c1cc([N+](=O)[O-])ccc1Cl` gave Rab9 prom act 9.0%, SMN2 splice up inconclusive, FLuc modulator inconclusive, NPC1 promoter act 3.98µM* and KinaseGlo FLuc -1.8%.
For COc1nc(-c2ccccc2)ccc1-c1noc(-c2ccccc2)n1 the results were Rab9 prom act 2.82µM*, SMN2 splice up inconclusive, FLuc modulator 23.9µM*, NPC1 promoter act 3.98µM* and KinaseGlo FLuc -1.2%.
Screening Cc1cc(/C=C(\C#N)C(=O)NC2CCCCCC2)c(C)[nH]1 returned Rab9 prom act 23.4%, SMN2 splice up 30.0%, FLuc modulator inconclusive, NPC1 promoter act 24.2% and KinaseGlo FLuc -2.7%.
Cc1ccc(SCC(=O)O/N=C(\N)c2cccnc2)cc1 was read as Rab9 prom act -0.4%, FLuc modulator -16.8% and NPC1 promoter act -3.5%.
CCCCC(=O)OCc1nc2ccccc2s1 was read as Rab9 prom act 15.0%, SMN2 splice up 9.7%, FLuc modulator 21.3µM*, NPC1 promoter act -0.7% and KinaseGlo FLuc -3.5%.
For O=C(/C=C/c1ccc2c(c1)OCO2)Nc1c(C(=O)O)[nH]c2ccccc12 the results were Rab9 prom act -1.5%, SMN2 splice up -0.7%, FLuc modulator 7.57µM*, NPC1 promoter act 8.3% and KinaseGlo FLuc 0.3%.
`COc1ccc2[nH]c(-c3cccc(F)c3)cc(=O)c2c1` gave Rab9 prom act -6.1%, SMN2 splice up 11.2µM*, FLuc modulator 15.1µM*, NPC1 promoter act 22.3% and KinaseGlo FLuc -0.3%[39.9 µM].
For O=C(C1CCN(S(=O)(=O)c2ccccc2)CC1)N1CCc2ccccc21 the results were Rab9 prom act inconclusive, FLuc modulator 21.3µM* and NPC1 promoter act 21.5%.
`O=C(CCc1nc2ccccc2c(=O)[nH]1)Nc1nnc(SCc2ccc(Cl)cc2)s1` gave Rab9 prom act -3.9%, FLuc modulator 0.9% and NPC1 promoter act -3.5%.
Screening O=C(Nc1ccc(N2CCCCC2)cc1)c1cncc(Br)c1 returned Rab9 prom act inconclusive, SMN2 splice up inconclusive, FLuc modulator 6.01µM*, NPC1 promoter act 3.55µM* and KinaseGlo FLuc -7.6%.
Clc1ccccc1OCc1nn2c(-c3ccncc3)nnc2s1 was read as Rab9 prom act -2.4%, SMN2 splice up -12.0%, FLuc modulator 0.5%, NPC1 promoter act -0.4% and KinaseGlo FLuc -2.9%.
COc1ccc(C(=O)Cc2cc(OC)c(OC)cc2[N+](=O)[O-])cc1 was read as Rab9 prom act inconclusive, SMN2 splice up inconclusive, FLuc modulator 9.53µM*, NPC1 promoter act inconclusive and KinaseGlo FLuc -0.9%.
`Cc1cnc(NC(=O)c2cccs2)s1` gave Rab9 prom act 1.41µM*, FLuc modulator 10.7µM* and NPC1 promoter act inconclusive.
Screening CCC(=O)Nc1cc(C(=O)OCC(=O)c2ccccc2)ccc1C returned Rab9 prom act inconclusive, FLuc modulator 12µM*, NPC1 promoter act inconclusive and KinaseGlo FLuc -2.0%.
`O=C(Oc1ccc(C(=S)N2CCC(O)CC2)cc1)c1ccc(Cl)cc1` gave Rab9 prom act 3.8%, SMN2 splice up 3.2%, FLuc modulator 5.36µM*, NPC1 promoter act -2.0% and KinaseGlo FLuc -0.6%.
`CCc1ccc(C2CC(=O)c3c([nH]c(C(=O)OC4CCCCCC4)c3C)C2)cc1` (stereo not given) gave SMN2 splice up -1.2% and FLuc modulator -2.9%.
For CC(C)(C)OC(=O)N/N=C/c1c[nH]c2ccccc12 the results were Rab9 prom act 25.1%, FLuc modulator 9.53µM*, NPC1 promoter act 22.4% and KinaseGlo FLuc -10.8%.
Screening CCc1ccc(NC(=O)C(=O)NCCc2sc3nc(-c4ccc(OC)cc4)nn3c2C)cc1 returned FLuc modulator -0.5%.
For COc1ccc(-n2c(=O)c3c4c(sc3n(Cc3cc(C)ccc3C)c2=O)CN(C(C)=O)CC4)c(OC)c1 the results were SMN2 splice up 18.4% and FLuc modulator -7.4%.
Screening COCCNC(=O)c1ccccc1NC(=O)Nc1ccccc1 returned Rab9 prom act 2.4%, SMN2 splice up 9.4%, FLuc modulator 26.9µM*, NPC1 promoter act -4.5% and KinaseGlo FLuc inconclusive.
For Clc1ccc(OCc2nc3ccccc3[nH]2)cc1 the results were Rab9 prom act 1.12µM*, SMN2 splice up 11.2µM*, FLuc modulator 3.38µM*, NPC1 promoter act 2µM* and KinaseGlo FLuc -13.4%.
`COc1cccc(-n2c(SCc3cccc(C)c3)nc3c([nH]c4ccccc43)c2=O)c1` gave FLuc modulator -1.5%.
Screening CC(=O)c1cccc(NC(=O)NCc2ccc3c(c2)OCO3)c1 returned Rab9 prom act 20.9%, FLuc modulator inconclusive and NPC1 promoter act 28.5%.
Cc1ccc(S(=O)(=O)OCC(=O)O)cc1 was read as SMN2 splice up -18.0%[9.22 µM] and KinaseGlo FLuc -5.8%[7.66 µM].
Screening COc1ccccc1C(=O)Nc1nc2ccccc2[nH]1 returned Rab9 prom act -43.8%, FLuc modulator 0.019µM* and NPC1 promoter act inconclusive.
For CCCSc1nc2c3c(sc2c(=O)[nH]1)CC(C)(CC)OC3 (stereo not given) the results were Rab9 prom act 2.9%, SMN2 splice up 9.2%, FLuc modulator 5.36µM*, NPC1 promoter act 5.3% and KinaseGlo FLuc 3.7%.
For O=C1OCCC1Sc1nnnn1-c1ccc(Cl)cc1 (stereo not given) the results were Rab9 prom act -2.5%, FLuc modulator 10.7µM* and NPC1 promoter act -3.7%.
`O=C(Cn1ncn2c(cc3sccc32)c1=O)NCCc1ccccc1` gave SMN2 splice up 4.9% and FLuc modulator -5.8%.
`CC(=O)N[C@H](C(=O)O)C(C)(C)SN=O` gave Rab9 prom act -2.1%[46.1 µM], SMN2 splice up 0.0%, NPC1 promoter act 5.2%[46.1 µM] and KinaseGlo FLuc -2.4%.

Compound activity (PubChem)
